# High-throughput results as filed in PubChem BioAssay.
# AmpC no deterg = qHTS Inhibitors of AmpC Beta-Lactamase (assay without detergent) | AmpC nitrocefin hydrolysis, absorbance 480 nm, 0.0001% Triton | Potency, µM (doses to about 57.1 µM), without a hit: top-dose activity change, negative = inhibition, most hits filed as inhibitors | actives 0.52% (n = 330,000);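 also: potency is read from the fitted curve at half-maximal effect; plate controls were no compound for no effect and no enzyme for full effect; nearly all actives have a fitted effect of over 20% in size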
# Target sequence (P00811 whole entry, looked up): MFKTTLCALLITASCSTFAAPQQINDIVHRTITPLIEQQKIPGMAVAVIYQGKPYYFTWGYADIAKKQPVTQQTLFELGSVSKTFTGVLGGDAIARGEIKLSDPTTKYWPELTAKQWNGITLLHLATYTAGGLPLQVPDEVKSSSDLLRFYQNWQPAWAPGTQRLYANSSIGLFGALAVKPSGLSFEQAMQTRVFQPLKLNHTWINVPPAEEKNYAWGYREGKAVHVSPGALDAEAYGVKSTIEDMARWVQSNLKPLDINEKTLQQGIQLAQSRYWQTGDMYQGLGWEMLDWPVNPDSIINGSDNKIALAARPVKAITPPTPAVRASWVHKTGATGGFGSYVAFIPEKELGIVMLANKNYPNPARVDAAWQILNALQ
#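 AmpC (5.3 nM in the dispensed reagent) in 20 mM phosphate pH 7.0 with 0.01% (detergent screen) or 0.0001% Triton X-100 was preincubated with compounds for 15 min at room temperature. Nitrocefin was then added from an 800 uM solution, and hydrolysis was followed at 480 nm.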
# AmpC detergent = qHTS Inhibitors of AmpC Beta-Lactamase (assay with detergent); Potency, µM (highest dose often 114 µM), for the others: top-dose activity change, negative = inhibition, hits mostly inhibitors; AID 485294, 2010; AmpC hydrolysis of nitrocefin, absorbance 480 nm, 0.01% Triton; actives 0.041% (n = 370,000);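 also: potency is read from the fitted curve at half-maximal effect; 0% = no-compound wells and -100% = no-enzyme wells; nearly all actives have a fitted effect of over 25% in size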
#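 AmpC (5.3 nM in the dispensed reagent) in 20 mM phosphate pH 7.0 with 0.01% (detergent screen) or 0.0001% Triton X-100 was preincubated with compounds for 15 min at room temperature. Nitrocefin was then added from an 800 uM solution, and hydrolysis was followed at 480 nm.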
# HCMV antiviral = qHTS Assay for inhibitors of the human cytomegalovirus (HCMV). HFF cells, HCMV-luciferase reporter, 72 h; hits give low values. activity change, negative = inhibition, % at 57.5 µM. actives 4.5% (n = 410,000); in the data active = activity change below about -60%; inconclusive = no clear call, values can overlap the other calls; inactive = above about -39%
#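 Two compound doses tested in HFFs infected with HCMV-luciferase, MOI 1 PFU/cell, 72 h at 37C. Lysate luminescence read with OneGlo; data normalized against buffer-only and 10uM Salinomycin inhibitor controls.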
# HCV inh = qHTS Assay for Inhibitors of Hepatitis C Virus (HCV) | Huh7.5.1 HCVcc-Cre infection, luciferase reporter, 44 h | Potency, µM (top dose mostly 41.8 µM), for inactives: top-dose activity change, negative = inhibition, hits mostly inhibitors | actives 3.4% (n = 340,000); also: potency is read from the fitted curve at half-maximal effect
#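 1,000 cells/well; 4 h culture; + compound; + HCVcc-Cre (~0.5 moi); 44 h; luciferase substrate, RT 15 min; read 15 sec.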
# FMDV inh = High Throughput Screening for Foot and Mouth Disease Virus Antivirals | FMDV antiviral cell-based qHTS | Potency, µM (titrated, usually from 57.9 µM), inactives show top-dose activity change, negative = inhibition, hits mostly inhibitors | actives 1.2% (n = 410,000); calls by dose curve; tested in HEK293T cells; also: read-out not given here; potency is read from the fitted curve at half-maximal effect; nearly all actives have a fitted effect of over 45% in size
# The depositor's hits bear a star; ? = inconclusive; / = no result shown; + = active, no number; ! = not active in a repeat. The list is not random: actives were taken first. Their share in the collection is about 7.3%. Unless noted, calls follow the shape of the dose curve; as a rule, active = well fitted curve in the direction sought with a large enough effect; inconclusive = small, poorly fitted or top-dose-only effect, or another doubt; inactive = no such curve, though single readings can be large; an effect the other way counts as inactive or inconclusive. Unless noted, % is scaled to controls: 0 for no effect and ±100 for the full control effect.
SMILES,AmpC no deterg,AmpC detergent,HCMV antiviral,HCV inh,FMDV inh
O=C(O)c1cccc(NC(=O)c2cn(-c3ccccc3)nc2-c2ccc([N+](=O)[O-])cc2)c1,-29%,0%,6,20%,-6%
O=C(C[n+]1cc(-c2ccccc2)n2c1CCCCC2)c1ccc(Cl)cc1,3%,-16%,5,-19%,-8%
CCOC(=O)C(Sc1cc(-c2ccccc2)nc2ncnn12)C(C)=O (stereo unspecified),-17%,4%,74,-1%,?
CN(C)S(=O)(=O)c1cccc(NC(=O)c2ccc(COc3ccccc3)cc2)c1,-26%,-7%,/,10µM*,25µM*
Cc1c(C(=O)Nc2cccc(Cl)c2)oc2ccc(S(=O)(=O)N(C)C3CCCCC3)cc12,/,-1%,?,/,-17%
CCN1CCCC1CNC(=O)c1cnn(-c2nccc(-c3cc(OC)ccc3OC)n2)c1C (stereo unspecified),/,/,/,/,-3%
CCN(CC)c1ccccc1,-4%,-4%,-37,1%,-23%
CCC1CN(CCNC(=O)c2cccc(N3CCCC3=O)c2)Cc2cc(OC)ccc2O1 (stereo unspecified),/,/,/,/,20%
CS(=O)(=O)c1ccc2nc(NC(=O)Nc3cccc(Cl)c3)sc2c1,13µM*,?,-38,11µM*,-5%
COC(=O)C1CC(c2ccccc2)N(c2ccccc2)O1 (stereo unspecified),/,/,-21,/,-19%
Cc1[nH]nc2c1C(c1cc(Br)cs1)C(C#N)=C(N)O2 (stereo unspecified),-8%,-1%,-98*,?,?
CO/N=C(\C(=O)N[C@@H]1C(=O)N2C(C(=O)O)=C(CSc3nc(=O)c(O)nn3C)CS[C@H]12)c1csc(N)n1,/,/,/,/,-18%
O=C(NC(c1ccc(Cl)cc1)c1cc(Cl)c2cccnc2c1O)c1cccnc1 (stereo unspecified),-1%,-3%,-101*,?,?
Cc1cc(C)n(S(=O)(=O)c2ccccc2)n1,-20%,9%,-2,-12%,3%
CCN(CC)S(=O)(=O)c1cc(NC(=O)CO/N=C(\N)c2ccccc2Cl)ccc1C,-21%,-20%,-7,?,-24%
CCn1c(CN2CCCCC2)nc2cc(NC(=O)COc3cc(C)ccc3C(C)C)ccc21,/,-1%,-19,/,?
Cc1ccccc1CNCCCSc1nnnn1-c1ccccc1,/,15%,-5,/,-9%
COCCN1C(=O)c2[nH]nc(-c3ccccc3O)c2C1c1ccc(OCc2ccccc2)c(OC)c1 (stereo unspecified),/,-4%,-103*,/,-4%
CC(C)C(NS(C)(=O)=O)c1nnc2n1CCN(Cc1ccc(C#CC(C)(C)O)cc1)CC2 (stereo unspecified),/,/,/,/,0%
Cc1ccc(Cl)cc1N1CCN(CCCNC(=O)c2nnc(Cc3cccc(Cl)c3)o2)CC1,/,-8%,-102*,/,?
O=C(OC1CCCCC1)c1ccc(NC(=O)C2CCCCC2)cc1,-29%,?,-12,25µM*,-24%
CCOC(=O)N1CCN(S(=O)(=O)c2ccc(OCC(=O)OC)cc2)CC1,-5%,-3%,-78*,16%,/
N#C/C(=C(/O)COC(=O)CSc1ccc2ccccc2c1)c1nc2ccccc2[nH]1,-49%,-13%,-102*,7%,-23%
Cn1cc(C(=O)c2ccc(Cl)cc2Cl)cc1C(=O)N/N=C(\N)COc1ccc(F)cc1,-41%,-1%,-4,10µM*,?
COC(=O)c1ccccc1NC(=O)CNC(=O)c1ccc(OC)cc1,-2%,2%,+,0%,7%
SMILES,AmpC no deterg,AmpC detergent,HCMV antiviral,HCV inh,FMDV inh
COc1ccc(Br)cc1C(=O)Nc1ccc(C(=O)NCC(C)C)cc1,-6%,4%,?,?,-7%
CC1(C(=O)N2CCN(c3ccc([N+](=O)[O-])cc3)CC2)CC1(Cl)Cl (stereo unspecified),13%,-17%,?,11µM*,20µM*
Cc1ccc(S(=O)(=O)Nc2ccc3c(c2)C(=O)N([C@H](C)CO)C[C@H](C)[C@@H](CN(C)C(=O)NC2CCCCC2)OCCCC[C@@H](C)O3)cc1,/,/,-63*,/,-30%
CCOC(=O)c1cccc(Nc2nc(-c3cccnc3)nc3ccccc23)c1,30%,-4%,-21,?,28µM*
CCOc1ccc(OCCC(=O)N(CCC(C)C)c2c(N)n(Cc3ccccc3)c(=O)[nH]c2=O)cc1,5%,?,-29,-4%,-11%
O=C(CCCc1ccccc1)NCCN1CCOCC1,-16%,-15%,-100*,20%,16%
NS(=O)(=O)c1ccc(NC(=O)c2ccc3c(c2)CCN3S(=O)(=O)c2ccccc2)cc1,-51%,-16%,?,32µM*,-30%
CC1=NC(=O)C(N=Nc2cccc(C(=O)O)c2)N1c1ccccc1 (stereo unspecified),-26%,?,96,18%,8.9µM*
O=C(CSc1ncn[nH]1)N1N=C2/C(=C/c3ccccc3)CCCC2C1c1ccccc1 (stereo unspecified),1%,-1%,-90*,-25%,-23%
CCOc1ccc(C(=O)NC(=S)Nc2ccc(NC(=O)CC)cc2)cc1[N+](=O)[O-],-11%,?,2,?,0%
Cc1ccc(S(=O)(=O)N2CCCCC2)cc1NC(=O)COC(=O)c1cccn1C,-25%,/,0,13µM*,-26%
CN(Cc1ccc(F)cc1)Cc1nc(-c2cnccn2)no1,-4%,4%,-28,12%,22%
COc1cccc2sc(N(C)c3ccccc3)nc12,84%,-1%,38,25µM*,-3%
COc1ccc(/C=C2\SC(=S)N(CCCC(=O)Nc3ccccn3)C2=O)cc1OC,-28%,3%,-99*,?,?
CC(=O)NC12CC3CC(C1)CC(C(=O)N(C)CC(=O)Nc1ccc(F)c(F)c1F)(C3)C2,0%,-5%,-35,10%,-7%
Nc1cc(-c2ccc(Br)cc2)nn1Cc1ccccc1,-12%,8%,-77*,1.3µM*,-11%
COCCn1c(=O)c(-c2ccc(Cl)cc2)nc2cncnc21,/,/,/,/,2%
CCOC(=O)N1CCc2c(sc(NCc3sccc3C)c2C(=O)Nc2ccc(OC)cc2OC)C1,/,11%,-85*,/,32µM*
CC(C)N(C(=O)[C@H]1C[C@H](CC(=O)NCCCN(C)C)C(=O)N2CCc3c([nH]c4cc(-c5ccco5)ccc34)[C@]12C)C(C)C,242%,/,-24,8.9µM*,0%
Cc1cccc(N2CCN(C(=O)c3cc4ccc5cccnc5c4[nH]3)CC2C)c1 (stereo unspecified),/,-4%,-108*,/,-21%
O=C(N/N=C/c1ccc([N+](=O)[O-])o1)c1ccc(O)cc1,172%,-13%,-93*,25µM*,-22%
CN1C(=O)[C@@]2(O[C@H]3c4ccccc4C=CN3C3=C2C(=O)CCC3)c2ccccc21,/,/,-29,/,/
COCC(=O)N1C[C@H]2CON(C)[C@H]2C[C@H]1c1ccc(N2CCCCC2)cc1,/,/,7,/,0%
COc1cccc(-c2nc3cc4c(cc3cc2CN(C(=O)c2cccs2)C2CC2)CCC4)c1OC,/,/,/,/,32µM*
